The record followed here is PubChem BioAssay (EPA / NIEHS).

Each structure is given as a SMILES string. Calls of active or inactive are those of the source. The calls were made as follows: active = hit-call score of the fitted dose curve at least 0.9, where 1 is the maximum; inactive = score below 0.9.

Read-out in the assay: JUN Transcription Factor, JUN (gene 3725)
The experiment in a line: LTEA_HepaRG_JUN: Life Technologies and Expression Analysis (LTEA) Assay for JUN Transcription Factor using HepaRG (AID 2283513). Conditions: mRNA level, 48 h; actives raise or lower the signal. On the procedure:
LTEA_HepaRG is a cell based, multiplexed-readout assay that uses HepaRG, a human liver cell line, with measurements taken at 48 hours after chemical dosing on a 96-well plate.LTEA_HepaRG_JUN is one of 102 assay component(s) measured in the LTEA HepaRG cell culture assay. It is a marker of Cell proliferation, survival, death.Data from the assay component LTEA_HepaRG_JUN was analyzed into 1 endpoint. This assay endpoint, LTEA_HepaRG_JUN, was analyzed with bidirectional fitting relative to DMSO as the negative control and baseline of activity. Using a type of inducible reporter, measures of mRNA induction for gain or loss-of-signal activity can be used to understand regulation of transcription factor activity. To generalize the intended target to other relatable targets, this assay endpoint is annotated to the dna binding intended target family, where the subfamily is basic leucine zipper.
A total of 1060 chemcials from the ToxCast library were tested in eight-point concentration-response experiments. Cell culture and cytotoxicity assays were conducted at Thermo Fisher Scientific's Custom Services facility (Madison, WI). A single lot of human HepaRG cells (Thermo Fisher Scientific, Frederick, MD) was used for the cell culture experiments. 96-well format collagen type I coated plates of human HepaRG cells were prepared using established methods. Briefly, cryopreserved HepaRG cells were thawed, plated at a density of approximately 100,000 cells/well in HepaRG Thaw, Plate, and General Purpose media (HPRG770, Thermo Fisher Scientific), and incubated for 48 hours. 0.5% DMSO was selected as vehicle control to balance the requisite need of DMSO in HepaRG cultures to maintain differentiation (for example, baseline metabolism, proportions of hepatocytes vs. cholangiocytes), while enabling further hepatic receptor pathway activation (for example, PXR and CAR) in response to chemical exposure. 48 hours after plating, the culture medium was replaced with HepaRG Serum-Free Incudtion Media. Cells were exposed to each test chemical in duplicate and maintained in CO2 incubators for another 48 hours. Chemical plates were thawed to room temperature and 200x concentrations of treatment groups were prepared. 8-point conentration-reponse curves were made with the highest exposure at 100 uM, followed by half-log dilutions, all in 0.5% DMSO. Each test plate contained variouse controls, induction positive controls (1mM phenobarbital), cytotoxicity positive controls ([…] aflatoxin B1), vehicle controls (0.5% DMSO), and total lysis controls (0.5% DMSO). Cell morphology images were taken using an Essen IncuCyte FLR automated microscope, with six 96-well plates imaged in about 24 minutes. Images were captured and exported and JPEG files. Spent culture media was transfered to black-well plates for the LDH assay, and remaining media was sorted at -80 C for later use. Cells were treated with RLT buffer and frozen until shipped for gene expression analysis. Total RNA was isolated from the cell suspension in 75 uL of Buffer RLT (Qiagen, Germantown, MD 20874) by Quintiles/Expression Analysis (Durham, NC) using a custom isolation procedure. Total RNA from each plate well was transferred to a preamplification plate. Fluidigm's 96.96 Dynamic ArrayTM (Fluidigm, Amsterdam, the Netherlands) technology was used for gene expression analyses by quantitative reverse transcription polymerase chain reaction (qRT-PCR, performed by Quintiles/Expression Analysis, Durham, NC)89. Standard TaqManTM Assays (Applied Biosystems/ThermoFisher Scientific, Foster City, CA) were used to assess the expression of 93 genes selected based on their selectivity and sensitivity to important hepatic receptors known to be modulated by environmental chemicals; importance in human hepatocyte functionality; and hepatotoxicity. […]
As to `CCc1ccc(C(=O)NN(C(=O)c2cc(C)cc(C)c2)C(C)(C)C)cc1`, the call was inactive.
Still for that read-out and setting: for `O=C(O)COc1ccc(Cl)cc1Cl` the value was “inactive”; for `C[C@H]1[C@H](c2ccc(Cl)cc2)SC(=O)N1C(=O)NC1CCCCC1`, “inactive”; for `CCN(CC)C(=O)SCc1ccc(Cl)cc1`, “inactive”.
On to `CN1CSC(=S)N(C)C1`, for which the compound was classed as inactive.
Still for that read-out and setting: the result for `CNC(=O)/C=C(\C)OP(=O)(OC)OC` reads “inactive”.
`CCCN(CCOc1c(Cl)cc(Cl)cc1Cl)C(=O)n1ccnc1`: the half-maximal activity concentration (AC50) is 50 µM (active).
For `CCOC1Oc2ccc(OS(C)(=O)=O)cc2C1(C)C` (stereo not given), the compound was called inactive.
On the same count and under the same terms, for `O=S(=O)(O)C(F)(F)C(F)(F)C(F)(F)C(F)(F)C(F)(F)C(F)(F)C(F)(F)C(F)(F)F` the value was “inactive”; for `CCCN(CCC)c1c([N+](=O)[O-])cc(C(F)(F)F)cc1[N+](=O)[O-]`, “inactive”.
On the same count and under the same terms, the result for `N#Cc1c(Cl)c(Cl)c(Cl)c(C#N)c1Cl` reads “inactive”; that for `OCCOc1ccccc1`, “inactive”; that for `CNC(=O)CSP(=S)(OC)OC`, “inactive”.
The same measure, in the same setting: the result for `Cc1[nH]c(=O)n(C(C)(C)C)c(=O)c1Cl` reads “inactive”; that for `CC(C)N(C(=O)COc1nnc(C(F)(F)F)s1)c1ccc(F)cc1`, “inactive”; that for `CC(C)(C)C(O)C(Oc1ccc(Cl)cc1)n1cncn1` (stereo not given), “inactive”.
For the compound `N#CN`, the compound was called inactive.
The same measure, in the same setting: for `CC(C)OC(=O)Nc1cccc(Cl)c1` the value was “inactive”.
Consider `CC1(c2ccc(Oc3ccccc3)cc2)OC(=O)N(Nc2ccccc2)C1=O` (stereo not given), for which the AC50 is 33.5 µM (active).
Consider `Oc1cc(Cl)ccc1Oc1ccc(Cl)cc1Cl`, for which the result was inactive.
`O=C(NC(=O)c1c(F)cccc1F)Nc1ccc(OC(F)(F)C(F)OC(F)(F)F)c(Cl)c1` (stereo not given): the call was inactive.
Consider `CC[C@H](C)[C@H]1O[C@]2(C=C[C@@H]1C)C[C@@H]1C[C@@H](C/C=C(\C)[C@@H](O[C@H]3C[C@H](OC)[C@@H](O[C@H]4C[C@H](OC)[C@@H](O)[C@H](C)O4)[C@H](C)O3)[C@@H](C)/C=C/C=C3\CO[C@@H]4[C@H](O)C(C)=C[C@@H](C(=O)O1)[C@]34O)O2` (tested in a mixture with another compound), for which the AC50 was 18.8 µM (active).
Take `O=C(O)CCCOc1ccc(Cl)cc1Cl`: the compound was called inactive.
On the same count and under the same terms, for `COP(=S)(OC)Oc1ccc([N+](=O)[O-])cc1` the value was “inactive”; for `O=C1c2ccccc2C(=O)N1SC(Cl)(Cl)Cl`, “inactive”.
As to `C#CCN1C(=O)COc2cc(F)c(N3C(=O)C4=C(CCCC4)C3=O)cc21`, the call was inactive.
Consider `O=S1OCC2C(CO1)C1(Cl)C(Cl)=C(Cl)C2(Cl)C1(Cl)Cl` (stereo not given), for which the call was inactive.
For `Oc1ccc(Cl)cc1Cc1ccccc1`, the outcome was inactive.
On the same count and under the same terms, the result for `COP(=O)(OC)OC=C(Cl)Cl` reads “inactive”; that for `O=[N+]([O-])c1c(Cl)c(Cl)c(Cl)c(Cl)c1Cl`, “inactive”; that for `COc1nn(CSP(=S)(OC)OC)c(=O)s1`, “inactive”.
The same measure, in the same setting: the result for `CNC(=O)Oc1cccc(N=CN(C)C)c1` reads “inactive”; that for `COP(=S)(OC)Oc1ccc(SC)c(C)c1`, “inactive”.
With `Clc1ccccc1-c1nnc(-c2ccccc2Cl)nn1`, the outcome was inactive.
On the same count and under the same terms, for `O=[N+]([O-])/N=C1\NCCN1Cc1ccc(Cl)nc1` the value was “inactive”.
The same measure, in the same setting: for `CCC(C)Nc1c([N+](=O)[O-])cc(C(C)(C)C)cc1[N+](=O)[O-]` (stereo not given) the value was “inactive”; for `O=C(O)C(F)(F)C(F)(F)C(F)(F)C(F)(F)C(F)(F)C(F)(F)C(F)(F)F`, “inactive”.
Still for that read-out and setting: for `ClC1C(Cl)C(Cl)C(Cl)C(Cl)C1Cl` (stereo not given) the value was “inactive”.
With `CC(C)(C)C(O)/C(=C\c1ccc(Cl)cc1Cl)n1cncn1` (stereo not given), the AC50 was 72.7 µM (active).
Take `CCC(C)(C)C(=O)OC1=C(c2ccc(Cl)cc2Cl)C(=O)OC12CCCCC2`: the result was inactive.

One may read the AC50 as the concentration giving half of the maximal activity seen.
